Compounds with a hit are over-represented: about 7.7% of the library has one in this group of screens.
Sm TGR block: qHTS Assay for the Inhibitors of Schistosoma Mansoni Peroxiredoxins | Potency, µM (highest dose often 114 µM), without a hit: at the highest dose activity change, negative = inhibition, actives largely listed as inhibitors | Schistosoma mansoni thioredoxin glutathione reductase (TGR), Q962Y6 | hit rate 3% among 360,000 | purified TGR, DTNB reduction, TNB absorbance 405 nm | AID 485364, 2010; note: potency is the fitted concentration of half-maximal effect; nearly all actives have a fitted effect of over 60% in size
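Kinetic colorimetric format: TGR-catalysed, NADPH-driven DTNB reduction monitored via TNB absorbance. Enzyme dispensed at 20 nM; compound exposure 15 min at room temperature before reaction start.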
RE007 growth inh: qHTS Assay for Inhibitors of the HIV-1 protein Vpr | S. pombe RE007 Vpr strain, BacTiter-Glo ATP luminescence, 24 h | Potency, µM (series often up to 92.2 µM), for inactives: top-dose activity change, negative = less growth, most hits filed as inhibitors | hit rate 0.21% among 360,000 | AID 651644, 2012; active = well fitted falling curve with a large enough effect; inconclusive = small, poorly fitted or top-dose-only effect; inactive = no such curve, though single readings can be large or run the other way; note: potency is the fitted concentration of half-maximal effect; nearly all actives have a fitted effect of over 50% in size
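Fission yeast strain RE007, carrying one chromosomally integrated HIV-1 vpr copy, was seeded at OD 0.01 in PMG+AL medium with 23 nL pinned compound. After 24 h at 30 °C and 99% humidity, viability was read by BacTiter-Glo luminescence.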
FMDV antiviral: High Throughput Screening for Foot and Mouth Disease Virus Antivirals; hit rate 1.2% among 410,000; FMDV antiviral cell-based qHTS; Potency, µM (titrated, usually from 57.9 µM), for inactives: at the top dose activity change, negative = inhibition, actives largely listed as inhibitors; AID 1159524, 2015; calls by dose curve; tested in HEK293T cells; note: read-out not given here; potency is the fitted concentration of half-maximal effect; nearly all actives have a fitted effect of over 45% in size
HCMV inh: qHTS Assay for inhibitors of the human cytomegalovirus (HCMV). HFF cells, HCMV-luciferase reporter, 72 h; stronger effect = lower value. activity change, negative = inhibition, % at 57.5 µM. hit rate 4.5% among 410,000; in the data active = activity change below about -60%; inconclusive = no clear call, values can overlap the other calls; inactive = above about -39%
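After 16 h attachment at 37C, HFF cells received test compound and HCMV-luciferase (1 PFU/cell); reporter luminescence read 72 h later, data normalized against buffer-only and known inhibitor Salinomycin.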
Giardia FBPA inh: qHTS Assay for Inhibitors of Fructose-1,6-bisphosphate Aldolase from Giardia Lamblia; hit rate 0.71% among 290,000; Potency, µM (doses to about 59.6 µM), for inactives: at the highest dose activity, negative = inhibition, hits mostly inhibitors; purified Giardia FBPA; note: potency is the fitted concentration of half-maximal effect; nearly all actives have a fitted effect of over 55% in size
Target sequence (A8B2U2 whole entry, looked up): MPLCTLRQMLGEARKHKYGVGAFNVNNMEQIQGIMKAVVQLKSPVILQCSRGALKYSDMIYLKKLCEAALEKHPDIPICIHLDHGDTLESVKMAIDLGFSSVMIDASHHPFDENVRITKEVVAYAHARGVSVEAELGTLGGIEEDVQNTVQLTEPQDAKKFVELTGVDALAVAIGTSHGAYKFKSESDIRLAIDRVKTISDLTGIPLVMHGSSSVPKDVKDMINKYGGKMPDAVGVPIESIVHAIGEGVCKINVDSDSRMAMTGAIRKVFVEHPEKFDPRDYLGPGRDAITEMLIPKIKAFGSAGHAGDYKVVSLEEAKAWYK
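Giardia FBPA (40 nM reagent) was preincubated 10 min at RT with compound (up to 57.5 uM final), then substrate plus GAPDH/TPI/NAD/arsenate coupling system with diaphorase/resazurin was added; resorufin fluorescence (525/598 nm) was read after 20 min.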
Tb PYK inh: qHTS of Trypanosoma Brucei Inhibitors; hit rate 0.12% among 410,000; Potency, µM (highest dose often 76.8 µM), without a hit: at the highest dose activity, negative = inhibition, hits mostly inhibitors; pyruvate kinase (Trypanosoma brucei), Q57TT1; TbPYK enzyme, Kinase-Glo Plus ATP luminescence, 45 min; AID 624173, 2012; note: potency is the fitted concentration of half-maximal effect; nearly all actives have a fitted effect of over 50% in size
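Luminescence from Kinase-Glo Plus, added after a 45-minute room-temperature reaction, served as the end-point read-out. The enzyme and substrate were preincubated with compound before ADP (130 uM final) initiated turnover. Concentration-effect curves came from normalized qHTS data.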
Starred values were filed as active, the others as inactive; [ ] = another dose, or the depositor's remark. Unless noted, calls come from the whole dose curve; as a rule, active = well fitted curve in the direction sought with a large enough effect; inconclusive = small, poorly fitted or top-dose-only effect, or another doubt; inactive = no such curve, though single readings can be large; an effect the other way counts as inactive or inconclusive. % is set by controls: 0 for no effect and ±100 for the full control effect.

Screening CSc1cccc(NS(=O)(=O)c2ccc3[nH]cc(C(=O)N4CCCC4)c(=O)c3c2)c1 returned Sm TGR block 11%, FMDV antiviral 1%, HCMV inh 6 and Tb PYK inh 0%.
For COc1ccc(Oc2cnc3ccccc3n2)cc1 the results were Sm TGR block -2%, RE007 growth inh 17%, FMDV antiviral 42%, HCMV inh -63*, Giardia FBPA inh 1% and Tb PYK inh -1%.
O=C(c1ccc(Br)cc1)N1CCC(c2nc3ccccc3s2)CC1 was read as Sm TGR block -1%, FMDV antiviral -17%, HCMV inh 5 and Tb PYK inh 0%.
COc1ccccc1-c1csc(NC(=O)c2ccc(N3C(=O)CCC3=O)cc2)n1 was read as Sm TGR block 10%, RE007 growth inh -7%, FMDV antiviral 18µM*, HCMV inh 32, Giardia FBPA inh -1% and Tb PYK inh -2%.
Screening Cn1nnnc1SCCCNCc1cc(Cl)ccc1OCc1ccccc1F returned Sm TGR block 2%, FMDV antiviral inconclusive, HCMV inh inconclusive and Tb PYK inh 2%.
`COc1ccc(OCC(=O)N2CCc3c([nH]c4ccccc34)C2c2ccccn2)cc1` (stereo not given) gave Sm TGR block 2%, RE007 growth inh 7%, FMDV antiviral -8%, HCMV inh -70*, Giardia FBPA inh -8% and Tb PYK inh -2%.
O=c1[nH]c(=S)[nH]cc1Oc1ccc(Cl)cc1Cl was read as Sm TGR block 0%, FMDV antiviral -11%, HCMV inh -97*, Giardia FBPA inh 6% and Tb PYK inh -1%.
`CCOc1ccc(-n2c(SCc3cc(=O)oc4cc(C)ccc34)nnc2-c2cccnc2)cc1` gave Sm TGR block -1%, RE007 growth inh 8%, FMDV antiviral 10%, HCMV inh -65*, Giardia FBPA inh 4% and Tb PYK inh -14%.
O=C(O)CCc1ccc(-c2ccc(Br)cc2)n1NC(=O)c1ccc([N+](=O)[O-])cc1 was read as Sm TGR block 45µM*, RE007 growth inh 0%, FMDV antiviral -11%, HCMV inh inconclusive, Giardia FBPA inh 4% and Tb PYK inh 0%.
CC(=O)Nc1ccc(S(=O)(=O)Oc2ccc(C(=S)N3CCCCC3)cc2)cc1 was read as Sm TGR block -4%, RE007 growth inh 0%, FMDV antiviral inconclusive, HCMV inh inconclusive, Giardia FBPA inh 16% and Tb PYK inh -2%.
For Cc1ccc(S(=O)(=O)N(C)C)cc1NC(=S)NC12CC3CC(CC(C3)C1)C2 the results were Sm TGR block -2%, RE007 growth inh 22%, FMDV antiviral -28%, HCMV inh -37, Giardia FBPA inh -14% and Tb PYK inh -9%.
Oc1ccccc1-c1cc(-c2ccco2)[nH]n1 was read as Sm TGR block inconclusive, RE007 growth inh -21%, FMDV antiviral 61%, HCMV inh 183, Giardia FBPA inh -18% and Tb PYK inh -2%.
CC(c1ccc(F)cc1)n1c(Cn2ncc3ccccc3c2=O)n[nH]c1=S (stereo not given) was read as Sm TGR block 0%, RE007 growth inh 18%, FMDV antiviral inconclusive, HCMV inh -27, Giardia FBPA inh 6% and Tb PYK inh 13µM*.
COc1ccc(-c2nc(-c3ccncc3)no2)cc1 was read as Sm TGR block 6%, RE007 growth inh 4%, FMDV antiviral -1%, HCMV inh 99, Giardia FBPA inh 11% and Tb PYK inh 0%.
Screening C#C[C@]1(OC(=O)CCCCCC)CC[C@H]2C3CCC4=CC(=O)CC[C@@H]4[C@H]3CC[C@@]21C (stereo not given in full) returned Tb PYK inh 1%.
`COC(=O)c1ccc(O)cc1` gave Sm TGR block 9%, RE007 growth inh -7%, FMDV antiviral 10%, HCMV inh 4, Giardia FBPA inh 2% and Tb PYK inh 10%.
CN(C)c1ccc(C(CC(=O)O)NC(=O)c2ccc(Cl)cc2)cc1 (stereo not given) was read as Sm TGR block 32µM*, RE007 growth inh -8%, FMDV antiviral -12%, HCMV inh -26, Giardia FBPA inh 5% and Tb PYK inh -5%.
For COc1ccc(C2=CC3=C(Br)C(=O)C(C)(OC(=O)c4ccco4)C(=O)C3=CO2)cc1 (stereo not given) the results were Sm TGR block 5µM*, RE007 growth inh inconclusive, FMDV antiviral -16%, Giardia FBPA inh inconclusive and Tb PYK inh -16%.
`COc1ccc(OC)c(CCNC(=O)CN2C(=O)COc3ccc(S(=O)(=O)N4CCOCC4)cc32)c1` gave Sm TGR block -16%, RE007 growth inh 2%, FMDV antiviral -4%, HCMV inh -72*, Giardia FBPA inh -7% and Tb PYK inh 13%.
For COc1cc(OC)c(NS(=O)(=O)c2c(C(=O)N3CCC(C)CC3)c(C)n(C)c2C)cc1Cl the results were Sm TGR block -7%, FMDV antiviral 25%, HCMV inh 12 and Tb PYK inh 1%.
Screening CCOC(=O)C1CCN(Cc2c(F)cccc2Cl)CC1 returned Sm TGR block 6%, RE007 growth inh -6%, FMDV antiviral 8%, HCMV inh 42, Giardia FBPA inh -30% and Tb PYK inh -14%.
For Cc1cc2c(c(=O)o1)[C@@]1(C(=O)N(C)c3ccccc31)C1=C(CCC1=O)O2 the results were HCMV inh -28.
For OCCC1CN(Cc2ccc3c(c2)CCO3)CCN1C1CCCC1 (stereo not given) the results were RE007 growth inh 9%, FMDV antiviral -7%, HCMV inh -74*, Giardia FBPA inh 2% and Tb PYK inh -8%.
For O=C(NCCc1ccccc1)c1cc2sccc2n1Cc1ccc(F)cc1 the results were Sm TGR block -9%, FMDV antiviral -9%, HCMV inh 3 and Tb PYK inh 2%.
For Cc1cccc(C2C=C(c3ccc(C)c(C)c3)Nc3nnnn32)c1 (stereo not given) the results were Sm TGR block 40µM*, FMDV antiviral 7%, HCMV inh 25 and Tb PYK inh 1%.
Cn1nnc2c(NCCc3ccccc3)ncnc21 was read as Sm TGR block 4%, FMDV antiviral 3%, HCMV inh -35 and Tb PYK inh 18%.
Clc1ccc(CN2C3=NCCN3c3ccccc32)cc1Cl was read as Sm TGR block 4%, RE007 growth inh 1%, FMDV antiviral inconclusive, HCMV inh -16, Giardia FBPA inh -9% and Tb PYK inh 5%.

Source: PubChem BioAssay
